The target of test [1] is Aryl hydrocarbon receptor (Homo sapiens) (UniProt P35869). Description: qHTS assay to identify small molecule that activate the aryl hydrocarbon receptor (AhR) signaling pathway (AID 743085).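 Also: HG2L7.5c1 human HepG2 liver cells with stably integrated DRE-driven firefly reporter; series mostly up to about 70 µM; nearly all actives have a fitted effect of over 15% in size.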 The essentials: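 Reporter assay in engineered HepG2 line HG2L7.5c1, whose plasmid carries twenty dioxin responsive elements upstream of firefly luciferase. Treatment lasted 24 h at 37C; ONE-Glo luminescence gauged induction.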

The nature of test [2]: qHTS assay to identify small molecule that activate the aryl hydrocarbon receptor (AhR) signaling pathway - cell viability counter screen (AID 743086). Also: nearly all actives have a fitted effect of over 45% in size. Also: potency is read from the fitted curve at half-maximal effect. The essentials:
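HepG2-AhR-luc (HG2L7.5c1) cells, 4000/well, were preincubated 5 h at 37C, exposed to compound in qHTS format for 24 hr at 37C, then given CellTiter-Fluor for 30 min; viability was read as fluorescence in the reporter wells.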

Test [3] in a line: qHTS assay to identify small molecule antagonists of the peroxisome proliferator-activated receptor gamma (PPARg) signaling pathway - cell viability counter screen (AID 743194). Also: nearly all actives have a fitted effect of over 55% in size. Also: potency is read from the fitted curve at half-maximal effect. The essentials:
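PPARg-UAS-bla HEK293H cells were plated, rested 5 h at 37 C, then treated with compounds plus rosiglitazone (50 nM final) for 17 h at 37 C; viability was then read by CellTiter-Glo luminescence after 30 min at room temperature.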
In general terms: Quantitative high-throughput screening tests each substance at several concentrations.

Test [4] can be described thus: qHTS assay for small molecule agonists of the antioxidant response element (ARE) signaling pathway - cell viability counter screen (AID 743203; calls by dose curve; also: nearly all actives have a fitted effect of over 55% in size). In short, it runs like this: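 Viability counter screen: CellTiter-Glo luminescence, read after 30 min at room temperature, in ARE-bla HepG2 wells. Compound exposure lasted 16 h at 37C/5% CO2, following a 5 h pre-incubation of the cells after plating.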

Test [5] can be described thus: qHTS assay for small molecule activators of the heat shock response signaling pathway - cell viability counter screen (AID 743209). Also: nearly all actives have a fitted effect of over 50% in size. In short, it runs like this: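 Cytotoxicity counter screen run in the same wells as the heat-shock bla reporter assay: HeLa HSE-bla cells, 5 h compound exposure at 37 C, viability read by CellTiter-Glo luminescence.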
A short description of test [6]: qHTS assay for small molecule activators of the heat shock response signaling pathway (AID 743210; active = well fitted activation curve with a large enough effect in the signal ratio in the repeat runs, with a control signal flat, not every such curve was filed as active; the % refers to the signal ratio; also: potency is read from the fitted curve at half-maximal effect; as to activation: series mostly up to about 63 µM). The essentials: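 Heat shock element–beta-lactamase HeLa reporter cells; qHTS with compounds for 5 h at 37 C; detection by FRET substrate fluorescence after 2.5 h at RT.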
Test [7] can be described thus: qHTS assay to identify small molecule agonists of the peroxisome proliferator-activated receptor delta (PPARd) signaling pathway - cell viability counter screen (AID 743211). Also: nearly all actives have a fitted effect of over 55% in size. Also: potency is read from the fitted curve at half-maximal effect. In short, it runs like this:
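Multiplexed format: after the 2 h room-temperature LiveBLAzer B/G FRET step, CellTiter-Glo was added to the same wells. Luminescence after 30 min gave cell viability; compound exposure was 17 h at 37C.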

For test [8], the target named is Peroxisome proliferator-activated receptor delta (Homo sapiens) (UniProt Q03181). The experiment in a line: qHTS assay to identify small molecule agonists of the peroxisome proliferator-activated receptor delta (PPARd) signaling pathway (AID 743212; calls by dose curve). The essentials: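 Beta-lactamase reporter read by fluorescence (LiveBLAzer B/G FRET, 2 h, room temperature). Test agents, in DMSO, incubated at 37 C with PPARd-bla HEK293H cells.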

Test [9] in a line: qHTS assay to identify small molecule antagonists of the peroxisome proliferator-activated receptor delta (PPARd) signaling pathway - cell viability counter screen (AID 743213). Also: nearly all actives have a fitted effect of over 50% in size. Also: potency is read from the fitted curve at half-maximal effect. The essentials:
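Viability counter-screen, qHTS format: PPARd-bla HEK293H, L165041 300 nM final, 17 h compound exposure at 37 C, CellTiter-Glo luminescence after 30 min RT.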

In test [10] the target is Peroxisome proliferator-activated receptor delta (Homo sapiens) (UniProt Q03181). Description: qHTS assay to identify small molecule antagonists of the peroxisome proliferator-activated receptor delta (PPARd) signaling pathway (AID 743215; active = well fitted inhibition curve with a large enough effect in the signal ratio in the repeat runs, not every such curve was filed as active; the % refers to the signal ratio;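 also: cells stimulated with agonist L165041 at 300 nM final during compound exposure; series mostly up to about 62 µM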). In short, it runs like this:
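Agonist L165041 (300 nM final) added with compound to PPARd-bla HEK293H UAS-bla reporter cells; 17 h incubation at 37 C. Read-out: LiveBLAzer FRET substrate, 2 h at room temperature, fluorescence intensity.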

Test [11] can be described thus: qHTS assay to identify small molecule agonists of the farnesoid-X-receptor (FXR) signaling pathway - cell viability counter screen (AID 743218). Also: nearly all actives have a fitted effect of over 45% in size. Also: potency is read from the fitted curve at half-maximal effect. In short, it runs like this: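 Viability counter screen in the same wells: CellTiter-Glo luminescence, 30 min room-temperature incubation, measured after the beta-lactamase read. Cells were GeneBLAzer FXR-UAS-bla HEK 293T, compound-treated 16 h at 37C.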

Test [12] is described as follows: qHTS assay to identify small molecule antagonists of the farnesoid-X-receptor (FXR) signaling pathway - cell viability counter screen (AID 743221; active = well fitted cell-killing curve with a large enough effect in the repeat runs, not every such curve was filed as active; also: nearly all actives have a fitted effect of over 50% in size). In short, it runs like this:
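CellTiter-Glo, 30 min RT, luminescence; same wells as the LiveBLAzer FRET read. Cells: FXR-UAS-bla HEK 293T. Treatment: compound with chenodeoxycholic acid 50 uM final, 16 h at 37 C.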

A short description of test [13]: qHTS assay to identify aromatase inhibitors - cell viability counter screen (AID 743084).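 Also: cells stimulated with testosterone during compound exposure; nearly all actives have a fitted effect of over 55% in size.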 Also: potency is read from the fitted curve at half-maximal effect.
The target in test [14] is Peroxisome proliferator-activated receptor gamma (Homo sapiens) (UniProt P37231). Description: qHTS assay to identify small molecule antagonists of the peroxisome proliferator-activated receptor gamma (PPARg) signaling pathway (AID 743191; calls by dose curve; also: nearly all actives have a fitted effect of over 30% in size; also: potency is read from the fitted curve at half-maximal effect). In short, it runs like this:
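GeneBLAzer PPARg UAS-bla HEK293H cells carrying a UAS-driven beta-lactamase reporter were plated at 3000 cells/well, preincubated 5 h at 37C, then given compound for 17 h at 37C; LiveBLAzer B/G FRET substrate was read after 1 h at room temperature.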

Test [15] deals with Vitamin D3 receptor (Homo sapiens) (UniProt P11473). The experiment in a line: qHTS assay to identify small molecule antagonists of the vitamin D receptor (VDR) signaling pathway (AID 743223; active = well fitted inhibition curve with a large enough effect in the signal ratio in the repeat runs, not every such curve was filed as active; the % refers to the signal ratio). In short, it runs like this:
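After VDR-bla cells are plated and left 4 h at 37C, DMSO-dissolved compounds and 3 nM (final) calcitriol agonist are added. Incubation continues 16 h at 37C; FRET beta-lactamase substrate then develops 2 h at room temperature.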

Test [16] addresses Bile acid receptor (Homo sapiens) (UniProt Q96RI1). The experiment in a line: qHTS assay to identify small molecule antagonists of the farnesoid-X-receptor (FXR) signaling pathway (AID 743217; active = well fitted inhibition curve with a large enough effect in the signal ratio in the repeat runs, not every such curve was filed as active; the % refers to the signal ratio). The essentials: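 Antagonist mode: chenodeoxycholic acid at 50 uM final stimulates a UAS-driven beta-lactamase reporter in HEK 293T FXR-bla cells during 16 h, 37C compound exposure. Read-out is FRET substrate fluorescence after 2 h at room temperature.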

Test [17] shares this target. The experiment in a line: qHTS assay to identify small molecule agonists of the farnesoid-X-receptor (FXR) signaling pathway (AID 743220; active = well fitted activation curve with a large enough effect in the signal ratio in the repeat runs, not every such curve was filed as active; the % refers to the signal ratio). The essentials: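 FXR-UAS-bla HEK 293T cells carrying a UAS-driven beta-lactamase reporter were plated for 5 h at 37C/5% CO2, then exposed to DMSO-dissolved Tox21 10K compounds for 16 h at 37C. A LiveBLAzer B/G FRET substrate was loaded for 2 h at room temperature before fluorescence reading.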

Test [18] addresses Vitamin D3 receptor (Homo sapiens) (UniProt P11473). Description: qHTS assay to identify small molecule agonists of the vitamin D receptor (VDR) signaling pathway (AID 743222; calls by dose curve). The essentials: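 Agonist mode, beta-lactamase reporter: fluorescence from LiveBLAzer B/G FRET substrate (2 h, room temperature) read after 16 h compound treatment at 37 C of VDR-bla cells, which were pre-incubated 4 h after seeding.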

A short description of test [19]: qHTS assay for small molecule agonists of the antioxidant response element (ARE) signaling pathway (AID 743202; active = well fitted activation curve with a large enough effect in the signal ratio in the repeat runs, not every such curve was filed as active; the % refers to the signal ratio; also: potency is read from the fitted curve at half-maximal effect). In short, it runs like this:
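Following a 16 h, 37 C exposure of reporter HepG2 cells (ARE-driven beta-lactamase, 2,000 cells/well) to compounds, FRET substrate was applied for 2 h at room temperature and fluorescence intensity recorded.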

Records with an inconclusive call do not appear. Active and inactive are the calls of the source. Unless noted, calls follow the shape of the dose curve; as a rule, active = well fitted curve in the direction sought with a large enough effect in the repeat runs; inconclusive = weak or mixed curves; inactive = no such curve, though single readings can be large; an effect the other way counts as inactive or inconclusive.

Sequence of Peroxisome proliferator-activated receptor gamma (Homo sapiens) (P37231 whole entry, looked up): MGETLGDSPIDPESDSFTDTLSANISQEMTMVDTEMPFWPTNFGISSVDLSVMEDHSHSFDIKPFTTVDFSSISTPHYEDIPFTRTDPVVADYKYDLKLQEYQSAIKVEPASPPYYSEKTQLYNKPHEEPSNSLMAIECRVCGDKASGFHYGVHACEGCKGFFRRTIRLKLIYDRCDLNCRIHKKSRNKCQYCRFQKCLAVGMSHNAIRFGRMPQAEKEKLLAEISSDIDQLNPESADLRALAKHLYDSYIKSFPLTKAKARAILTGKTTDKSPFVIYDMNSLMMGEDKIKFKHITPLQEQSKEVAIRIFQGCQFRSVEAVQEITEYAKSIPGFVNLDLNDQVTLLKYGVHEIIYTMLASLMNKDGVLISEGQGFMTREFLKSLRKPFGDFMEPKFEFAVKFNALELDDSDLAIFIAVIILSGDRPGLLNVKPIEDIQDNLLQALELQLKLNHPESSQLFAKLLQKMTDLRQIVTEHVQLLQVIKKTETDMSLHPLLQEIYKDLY
Sequence of Bile acid receptor (Homo sapiens) (Q96RI1 whole entry, looked up): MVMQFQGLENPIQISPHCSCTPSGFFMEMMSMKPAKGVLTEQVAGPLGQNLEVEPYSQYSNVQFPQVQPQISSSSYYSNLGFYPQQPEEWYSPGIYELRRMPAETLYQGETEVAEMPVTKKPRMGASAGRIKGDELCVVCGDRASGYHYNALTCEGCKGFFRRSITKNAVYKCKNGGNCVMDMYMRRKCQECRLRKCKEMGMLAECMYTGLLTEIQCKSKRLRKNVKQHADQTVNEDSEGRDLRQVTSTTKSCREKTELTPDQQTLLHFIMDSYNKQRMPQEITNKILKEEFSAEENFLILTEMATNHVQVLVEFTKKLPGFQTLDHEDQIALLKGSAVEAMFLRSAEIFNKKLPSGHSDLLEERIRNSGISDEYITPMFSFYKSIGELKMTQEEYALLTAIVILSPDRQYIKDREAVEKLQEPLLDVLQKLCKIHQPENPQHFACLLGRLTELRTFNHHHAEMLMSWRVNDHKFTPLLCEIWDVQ
Sequence of Vitamin D3 receptor (Homo sapiens) (P11473 whole entry, looked up): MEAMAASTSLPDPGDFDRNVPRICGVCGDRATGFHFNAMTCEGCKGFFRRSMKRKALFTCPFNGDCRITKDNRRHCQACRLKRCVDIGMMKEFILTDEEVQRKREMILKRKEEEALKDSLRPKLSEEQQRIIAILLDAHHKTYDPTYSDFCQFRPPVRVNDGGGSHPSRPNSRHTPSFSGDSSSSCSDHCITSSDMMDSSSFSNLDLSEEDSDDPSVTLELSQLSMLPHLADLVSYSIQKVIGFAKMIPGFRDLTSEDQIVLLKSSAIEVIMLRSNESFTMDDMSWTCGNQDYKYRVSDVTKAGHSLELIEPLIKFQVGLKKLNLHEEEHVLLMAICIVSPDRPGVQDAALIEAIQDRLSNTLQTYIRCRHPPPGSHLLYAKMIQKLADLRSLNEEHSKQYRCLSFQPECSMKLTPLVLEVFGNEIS
Sequence of Peroxisome proliferator-activated receptor delta (Homo sapiens) (Q03181 whole entry, looked up): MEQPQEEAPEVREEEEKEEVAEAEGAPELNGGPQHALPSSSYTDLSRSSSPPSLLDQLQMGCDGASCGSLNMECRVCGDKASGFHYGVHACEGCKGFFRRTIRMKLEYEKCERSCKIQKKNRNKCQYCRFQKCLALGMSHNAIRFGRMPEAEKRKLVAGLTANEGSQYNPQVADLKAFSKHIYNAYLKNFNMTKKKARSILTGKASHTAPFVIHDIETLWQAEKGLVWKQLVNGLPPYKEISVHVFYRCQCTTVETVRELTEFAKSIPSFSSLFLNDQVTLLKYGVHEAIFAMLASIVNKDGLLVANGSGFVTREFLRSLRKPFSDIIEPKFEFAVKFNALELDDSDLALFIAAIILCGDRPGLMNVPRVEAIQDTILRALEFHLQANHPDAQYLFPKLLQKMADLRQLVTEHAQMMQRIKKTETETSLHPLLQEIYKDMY
Sequence of Aryl hydrocarbon receptor (Homo sapiens) (P35869 whole entry, looked up): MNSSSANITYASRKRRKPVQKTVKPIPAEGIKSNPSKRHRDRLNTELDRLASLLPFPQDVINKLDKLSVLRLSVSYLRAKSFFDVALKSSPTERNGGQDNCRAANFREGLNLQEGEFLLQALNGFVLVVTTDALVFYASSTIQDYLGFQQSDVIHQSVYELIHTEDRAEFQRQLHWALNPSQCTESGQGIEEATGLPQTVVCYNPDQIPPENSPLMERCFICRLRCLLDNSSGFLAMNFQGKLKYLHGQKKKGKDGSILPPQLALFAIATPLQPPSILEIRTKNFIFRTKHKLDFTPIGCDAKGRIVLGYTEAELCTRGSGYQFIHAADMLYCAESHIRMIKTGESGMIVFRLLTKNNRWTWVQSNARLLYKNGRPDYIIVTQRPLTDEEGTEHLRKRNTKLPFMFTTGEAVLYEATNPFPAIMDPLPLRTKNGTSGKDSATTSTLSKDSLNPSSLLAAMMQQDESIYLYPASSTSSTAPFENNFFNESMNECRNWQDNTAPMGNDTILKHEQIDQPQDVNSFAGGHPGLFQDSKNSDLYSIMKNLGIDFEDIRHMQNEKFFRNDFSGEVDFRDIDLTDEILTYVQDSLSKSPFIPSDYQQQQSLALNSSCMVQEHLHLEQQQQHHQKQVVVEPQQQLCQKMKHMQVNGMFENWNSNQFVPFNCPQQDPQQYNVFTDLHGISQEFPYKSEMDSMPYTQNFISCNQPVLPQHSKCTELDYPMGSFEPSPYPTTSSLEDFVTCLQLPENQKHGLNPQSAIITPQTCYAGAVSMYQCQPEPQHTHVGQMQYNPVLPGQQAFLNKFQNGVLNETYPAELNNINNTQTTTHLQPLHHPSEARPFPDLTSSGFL

Regarding `CCCC(=O)C(=O)O`, the Potency result in [1], in [2], in test [3], in test [4], in test [5] and in test [6] was “inactive” throughout. Also, the Potency result in test [7], in test [8], in test [9], in test [10], in test [11] and in test [12] was “inactive” in each case.

`O=C(/C=C/c1ccc(O)c(O)c1)O[C@@H]1C[C@@](OC(=O)/C=C/c2ccc(O)c(O)c2)(C(=O)O)C[C@@H](O)[C@@H]1O`: the Potency result in [13], in test [2], in test [14], in test [3], in test [5] and in test [6] was “inactive” throughout. In addition, the Potency result in [7], in test [9], in [10], in test [11], in test [12] and in test [15] was “inactive” in each case.

On to `C[C@@H](O)[C@H]1C(=O)N2C(C(=O)O)=C([C@H]3CCCO3)S[C@H]12`, for which the Potency entry in [13], in test [2], in test [14], in test [3], in [4] and in [5] was “inactive” each time. Also, the Potency result in test [7], in test [9], in [10], in test [16], in [11] and in test [17] was “inactive” throughout.

As for `O=c1cc(-c2ccccc2)oc2ccc3ccccc3c12`, the Potency entry in test [13], in [2], in test [14], in test [10] and in [18] was “inactive” in each case. The Potency in [3] is 19.5 µM (active); in test [7], 17.4 µM (active); in test [9], 13.8 µM (active); in test [11], 8.71 µM (active).

On to `Oc1cc2c(cc1O)[C@H]1c3ccc(O)c(O)c3OC[C@@]1(O)C2`, for which the Potency in test [13] was 24.6 µM (active); in test [2], 27.6 µM (active). The Potency result in [4], in [5], in test [7], in test [8], in [9] and in test [12] was “inactive” throughout.

For `CN1CCCC(CC2c3ccccc3Sc3ccccc32)C1` (configuration not stated), the Potency entry in test [13], in test [5], in [6] and in test [17] was “inactive” each time. The Potency in test [14] was 10.6 µM (active); in test [3] it was 16.8 µM (active); in [7], 29.8 µM (active); in test [9] it was 26.6 µM (active); in test [11], 13.3 µM (active).

For `COC(=O)C1=C(C)NC(C)=C(C(=O)O[C@@H]2CCCN(Cc3ccccc3)C2)[C@@H]1c1cccc([N+](=O)[O-])c1`, the Potency result in [13], in [3], in [6], in test [9], in test [10] and in [12] was “inactive” throughout. The Potency entry in test [18] and in test [15] was “inactive” in each case.

As for `CC[C@]1(O)C[C@H]2CN(CCc3c([nH]c4ccccc34)[C@@](C(=O)OC)(c3cc4c(cc3OC)N(C=O)[C@H]3[C@@](O)(C(=O)OC)[C@H](OC(C)=O)[C@]5(CC)C=CCN6CC[C@]43[C@@H]65)C2)C1`, the Potency result in test [1], in test [2], in test [14], in [3], in [5] and in [6] was “inactive” throughout. For the same molecule, the Potency result in test [7], in test [8], in test [9], in test [10] and in [12] was “inactive” throughout.

Consider `CC(C)=CCC1C(=O)N(c2ccccc2)N(c2ccccc2)C1=O`, for which the Potency entry in test [13], in [2], in [3], in test [4], in [5] and in [7] was “inactive” in each case. For the same molecule, the Potency entry in test [12] and in [18] was “inactive” in each case. Further, the values for the Potency in test [14], in test [19] and in test [6] were 4.22 µM (active), 1.88 µM (active) and 28.7 µM (active), respectively.

As to `O=[N+]([O-])c1ccc(O/N=C/c2cc(Br)c(O)c(Br)c2)c([N+](=O)[O-])c1`, the Potency entry in [13], in test [2], in test [5], in test [16], in test [11] and in [17] was “inactive” each time. In addition, the Potency entry in [18] and in [15] was “inactive” in each case. Moreover, the Potency in test [14] is 19.4 µM (active); in [19], 8.59 µM (active).

Turning to `CCC1CO1` (configuration not stated), the Potency entry in test [13], in [2], in test [19], in [4], in test [6] and in test [7] was “inactive” throughout. Besides, the Potency entry in test [8], in [9], in [10], in test [16], in [11] and in test [17] was “inactive” each time. For the same molecule, the Potency entry in [12], in [18] and in test [15] was “inactive” each time.

Values taken from PubChem BioAssay (Tox21).
